Measured values reported in PubChem BioAssay.
Results filed as inconclusive are left out. Calls of active or inactive are those of the source. Cut-off read from the data, not from the text of the source, unless noted: active = inhibition above about 80%; inactive = the rest.

What was measured:
[1] = compounds altering circadian rhythm period length – cell-based, LOPAC library, luminescence reporter (AID 2774; call rule not given here;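 note: values are relative to mean of DMSO wells on each plate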); conditions: circadian reporter cells, at 7 µM, actives lie on both sides
[2] = system: Hepatitis C virus NS3 helicase; experiment: blockers of NS3h binding to ssDNA – biochemical, fluorescence polarization, LOPAC1280 library, primary screen (AID 687035; in the data active = inhibition above about 37%); conditions: Purified HCV NS3 helicase, Cy5-dT15 ssDNA binding fluorescence polarization; stronger effect = higher value; concentration not given here
[3] = compounds altering Cy5-DNA-NS3h complex signal – biochemical, LOPAC1280, artefact control for HCV NS3 helicase inhibitor project (AID 687037; call rule not given here); conditions: Cy5-DNA-NS3h complex fluorescence interference counterscreen
[4] = viability loss in pontine glioma line – cell-based, SU-DIPG-XVII, MIPE5.0, CellTiter-Glo, qHTS, dose response (AID 1347060; cut-off not given, nearly all actives have AC50 up to about 26 µM;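 note: cells exposed to compound for 48 hours before viability readout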); conditions: CellTiter-Glo ATP luminescence
[5] = viability loss in pontine glioma line – cell-based, SU-DIPG-XIII, MIPE4.0, CellTiter-Glo, qHTS, dose response (AID 1347061; cut-off not given, nearly all actives have AC50 up to about 37 µM;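 note: cells exposed to compound for 48 hours before readout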); conditions: CellTiter-Glo ATP luminescence
[6] = viability loss in pontine glioma line – cell-based, JHH-DIPG-1, MIPE4.0, CellTiter-Glo, qHTS, dose response (AID 1347062; cut-off not given, nearly all actives have AC50 up to about 27 µM;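 note: cells exposed to compound for two days before readout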); conditions: JHH-DIPG-1 viability, CellTiter-Glo ATP luminescence
[7] = viability loss in pontine glioma line – cell-based, SU-DIPG-XXV, MIPE5.0, CellTiter-Glo, qHTS, dose response (AID 1347065; cut-off not given, nearly all actives have AC50 up to about 26 µM;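 note: cells exposed to compound for 48 hours before ATP readout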); conditions: CellTiter-Glo ATP luminescence
[8] = growth inhibition of DIPG cells – cell-based, MIPE4.0 library, CellTiter-Glo luminescence, qHTS (AID 1347066; cut-off not given, nearly all actives have AC50 up to about 30 µM;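 note: cells exposed to compound for 48 hours before readout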); conditions: SU-DIPG-VI viability, CellTiter-Glo ATP luminescence
[9] = growth inhibition of DIPG cells – cell-based, MIPE5.0 library, qHTS (AID 1347068; cut-off not given, nearly all actives have IC50 up to about 30 µM;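 note: cells exposed to compound for 48 hours before viability readout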); conditions: SU-DIPG-XXV viability
[10] = blockers of cellular phospholipid synthesis – cell-based, LOPAC library, screen 4, primary screen (AID 1347384; call rule not given here); conditions: animal cells, phospholipid biosynthesis inhibition screen; at 10 µM
[11] = growth inhibition, single agent or in combination, cell-based, chromothripsis tumors, cisplatin or BGB combos (AID 1671449); conditions: LFS_MB_P medulloblastoma cells;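 note: cells exposed for 96 hours; 0% = vehicle DMSO and 100% = killing by high DMSO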
[12] = growth inhibition, single agent and combos, cell-based, chromothripsis tumors, cisplatin or BGB combos (AID 1671450); conditions: HDN33 neuroblastoma cells, stronger effect = higher value;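 note: cells exposed to compound for four days; 0% = vehicle DMSO and 100% = cell killing by high DMSO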
[13] = growth inhibition, single agents and combos, LFS_MB_1R, cell-based, cisplatin or BGB combos, synergistic combos for chromothripsis tumors (AID 1671452); conditions: LFS_MB_1R medulloblastoma cells, stronger effect = higher value;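 note: cells exposed for 96 hours before readout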
[14] = growth inhibition, single agents and combos, HTB85, cell-based, BGB or cisplatin IC20 combos, synergistic combos for chromothripsis tumors (AID 1671453); conditions: HTB85 osteosarcoma cells, drug combinations, stronger effect = higher value;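 note: cells exposed for 96 hours before readout; 0% = vehicle DMSO and 100% = high DMSO killing control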
[15] = growth inhibition, MDA-MB-436, cell-based, BGB or cisplatin combos, synergistic combos for chromothripsis tumors (AID 1671458; call rule not given here;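 note: cells exposed for 96 hours; 0% = vehicle DMSO and 100% = killing by high DMSO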); conditions: MDA-MB-436 breast carcinoma growth inhibition, drug combinations, stronger effect = higher value
[16] = BT084 cell growth, single and combined drugs, ICGC_MB145, cisplatin and BGB IC40 combos (AID 1671461); conditions: BT084 medulloblastoma cells, drug combinations, stronger effect = higher value;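 note: cells exposed to drugs for 96 hours; 0% = vehicle DMSO and 100% = high DMSO full killing control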
[17] = RCMB18 cell growth, single agent and combined, cisplatin and BGB IC40 combos (AID 1671462); conditions: RCMB18 medulloblastoma cells, stronger effect = higher value;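 note: cells exposed to compound for four days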
[18] = CRL1545 cell growth, single agent and combined, cisplatin and BGB IC20 combos (AID 1671464); conditions: CRL1545 osteosarcoma cells, stronger effect = higher value;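 note: cells exposed to compound for 96 hours before readout; 0% = vehicle DMSO and 100% = high DMSO killing control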
[19] = measured here: combination with BGB IC40, at 0.05 µM
[20] = measured here: with BGB IC20 combination, at 0.5 µM
[21] = measured here: with cisplatin IC20 combination, at 0.5 µM
[22] = measured here: combination with cisplatin, at 0.5 µM

With `O=C1c2c(O)ccc(O)c2C(=O)c2c(NCCNCCO)ccc(NCCNCCO)c21` the period change [1] was -1.74 h (active), the inhibition [2] was 119% (active) and the fluorescence ratio (interference) [3] was 0.5 (active). The AC50 [4] was 0.417 µM (active), the AC50 [5] was 18.7 µM (active) and the AC50 [6] was 2.35 µM (active). For the same compound, the AC50 [7] was 11.8 µM (active), the AC50 [8] was 23.5 µM (active) and the IC50 [9] was 18.6 µM (active). For the same compound, the outcome [10] was “inactive”, the inhibition ([11]; at 0.5 µM, stronger effect = higher value) was -22.5% (inactive) and the inhibition ([11]; measured here: combination with BGB IC20, at 0.005 µM) was -15.5%. The inhibition ([11]; measured here: combination with BGB IC40, at 0.005 µM) was -3.49%, the inhibition [11, 19] was -28% and the inhibition ([11]; measured here: combination with cisplatin, at 0.5 µM, stronger effect = higher value) was -39.3%. The inhibition ([11]; measured here: combination with cisplatin, at 5 µM, stronger effect = higher value) was 106%, the inhibition ([12]; BGB combo, at 5 µM) was 98.9% and the inhibition ([12]; at 0.5 µM) was 60.1% (inactive). It also gave an inhibition ([12]; cisplatin combo, at 5 µM) of 99.3%, an inhibition [12, 20] of 57.7% and an inhibition [12, 21] of 53.6%. The inhibition ([12]; single agent, at 5 µM) was 99.3%, the inhibition ([13]; at 0.5 µM) was -4.33% (inactive) and the inhibition [13, 19] was 1.71%. For the same compound, the inhibition [13, 22] was 72.8%, the inhibition ([13]; measured here: combination with cisplatin, at 5 µM) was 94.2% and the inhibition ([14]; at 0.5 µM) was 94.8% (active). The inhibition ([14]; measured here: with BGB IC20, at 0.5 µM) was 90.1%, the inhibition ([14]; measured here: with BGB IC20, at 5 µM) was 99.7% and the inhibition ([14]; measured here: with cisplatin IC20, at 0.5 µM) was 97.6%. For the same compound, the inhibition ([14]; measured here: with cisplatin IC20, at 5 µM) was 99.8%, the inhibition ([14]; single agent, at 5 µM) was 99.8% and the inhibition ([15]; at 0.5 µM) was 53.4% (inactive). The inhibition ([15]; measured here: BGB combination, at 0.5 µM) was 42.1%, the inhibition ([15]; measured here: BGB combination, at 5 µM) was 93.8% and the inhibition ([15]; measured here: cisplatin combination, at 0.5 µM) was 45.8%. For the same compound, the inhibition ([15]; measured here: cisplatin combination, at 5 µM) was 95.6%, the inhibition ([16]; at 0.5 µM) was -10.6% (inactive) and the inhibition ([16]; cisplatin combination, at 0.5 µM) was 42.8%. It also gave an inhibition ([16]; cisplatin combination, at 5 µM) of 49.8%, an inhibition ([16]; measured here: BGB IC40 combination 0.05 uM, at 0.05 µM) of -13% and an inhibition ([16]; single agent, at 5 µM) of 75.3%. For the same compound, the inhibition ([17]; at 0.5 µM) was -1.35% (inactive), the inhibition ([17]; cisplatin combo, at 5 µM) was 70.8% and the inhibition ([17]; measured here: BGB IC40 combination, at 0.05 µM) was -3.01%. For the same compound, the inhibition [17, 22] was -18.9%, the inhibition ([17]; single agent, at 5 µM) was 55.2% and the inhibition ([18]; at 0.5 µM) was 65.5% (inactive). For the same compound, the inhibition [18, 20] was 74%, the inhibition [18, 21] was 61.2% and the inhibition ([18]; single agent, at 0.05 µM) was 43.2%. It also gave an inhibition ([18]; single agent, at 5 µM) of 99.2%.
